# Results taken from PubChem BioAssay (EPA / NIEHS).
# Results filed as inconclusive are left out. Calls of active or inactive are those of the source. The calls were made as follows: active = hit-call score of the fitted dose curve at least 0.9, where 1 is the maximum; inconclusive = response in the unintended direction; inactive = score below 0.9.
# Columns and labels:
# [1] = molecular target: Androgen Receptor/SRC-1 Co-activator, AR (gene 367) (UniProt P10275); assay: OT_AR_ARSRC1_0480: Odyssey Thera (OT) 8-hour HEK293T Protein-Complementation Assay for Androgen Receptor/SRC-1 Co-activator (AID 2283354);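 also: hits raise the complementation signal above DMSO so AC50 marks enhancers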
# Androgen Receptor/SRC-1 Co-activator, AR (gene 367), sequence (P10275 whole entry, looked up): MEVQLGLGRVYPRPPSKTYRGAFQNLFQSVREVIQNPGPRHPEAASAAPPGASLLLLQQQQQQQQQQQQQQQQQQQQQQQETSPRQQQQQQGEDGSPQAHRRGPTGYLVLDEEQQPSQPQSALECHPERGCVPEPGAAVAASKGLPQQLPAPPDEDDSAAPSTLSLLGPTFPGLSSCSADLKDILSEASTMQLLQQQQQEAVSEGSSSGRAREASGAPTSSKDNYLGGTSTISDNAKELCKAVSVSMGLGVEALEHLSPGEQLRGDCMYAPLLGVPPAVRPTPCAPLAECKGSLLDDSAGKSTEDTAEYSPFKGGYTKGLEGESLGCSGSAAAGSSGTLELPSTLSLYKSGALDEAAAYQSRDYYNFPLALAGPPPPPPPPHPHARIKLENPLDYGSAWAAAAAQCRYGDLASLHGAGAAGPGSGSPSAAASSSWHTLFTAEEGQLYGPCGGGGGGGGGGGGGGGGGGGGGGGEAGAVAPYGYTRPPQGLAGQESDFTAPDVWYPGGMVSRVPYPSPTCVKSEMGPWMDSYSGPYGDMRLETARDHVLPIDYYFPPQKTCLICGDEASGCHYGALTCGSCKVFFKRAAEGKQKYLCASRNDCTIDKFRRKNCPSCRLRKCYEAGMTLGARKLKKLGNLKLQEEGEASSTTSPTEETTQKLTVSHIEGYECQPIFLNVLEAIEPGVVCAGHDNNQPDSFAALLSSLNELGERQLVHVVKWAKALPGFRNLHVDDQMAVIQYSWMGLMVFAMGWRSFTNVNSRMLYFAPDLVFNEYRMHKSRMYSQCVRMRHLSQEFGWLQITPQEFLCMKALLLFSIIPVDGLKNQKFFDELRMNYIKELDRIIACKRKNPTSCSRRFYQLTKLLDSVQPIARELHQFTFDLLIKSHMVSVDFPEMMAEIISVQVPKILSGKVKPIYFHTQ
# Summary of the method: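 Reconstituted split-Venus YFP signal from AR–SRC-1 interaction, read by imaging 8 h post-dose in stable HEK293T lines. The 488 nm nucleus-to-cytoplasm ratio (≥400 cells/image) was fitted upward against DMSO.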
# [2] = molecular target: Estrogen receptor (Homo sapiens) + Estrogen receptor beta (Homo sapiens) (UniProt P03372+Q92731); assay: OT_ER_ERaERb_1440: Odyssey Thera (OT) 24-hour HEK293T Protein-Complementation Assay for Estrogen Receptor-alpha/-beta Homodimer (AID 2283356);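 also: heteromer of ER alpha and ER beta binding domains; hits raise reporter fluorescence and both agonists and antagonists give an increase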
# Summary of the method: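 Readout: mean fluorescence intensity in nucleus (agonists) or nucleus plus cytoplasm (antagonists), read by laser scanning cytometer after 24 h compound exposure of HEK293T cells carrying ERα/ERβ LBD fragment-complementation constructs; DMSO baseline.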
# [3] = molecular target: Estrogen receptor beta (Homo sapiens) (UniProt Q92731); assay: OT_ER_ERbERb_0480: Odyssey Thera (OT) 8-hour HEK293T Protein-Complementation Assay for Estrogen Receptor-beta/-beta Homodimer (AID 2283357);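 also: active means signal gain over DMSO baseline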
# Estrogen receptor beta (Homo sapiens), sequence (Q92731 whole entry, looked up, the tested form may be a part): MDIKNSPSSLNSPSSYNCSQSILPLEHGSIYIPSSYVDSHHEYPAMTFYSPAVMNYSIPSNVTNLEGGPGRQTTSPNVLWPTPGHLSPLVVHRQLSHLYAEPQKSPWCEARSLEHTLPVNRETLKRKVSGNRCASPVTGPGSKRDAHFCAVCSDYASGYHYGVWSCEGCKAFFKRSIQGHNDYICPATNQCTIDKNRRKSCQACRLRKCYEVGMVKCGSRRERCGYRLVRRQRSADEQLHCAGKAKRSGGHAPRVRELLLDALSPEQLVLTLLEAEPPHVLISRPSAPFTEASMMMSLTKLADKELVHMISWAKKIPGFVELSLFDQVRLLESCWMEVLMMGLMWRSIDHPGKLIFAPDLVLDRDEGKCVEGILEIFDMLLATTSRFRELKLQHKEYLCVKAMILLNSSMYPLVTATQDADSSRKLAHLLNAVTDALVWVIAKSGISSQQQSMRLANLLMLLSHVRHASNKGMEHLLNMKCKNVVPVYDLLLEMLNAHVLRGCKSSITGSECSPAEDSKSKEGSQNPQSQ
# Summary of the method: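 ER-beta LBD homodimer PCA stably expressed in HEK293T; 8 h compound exposure, then formaldehyde fixation and Draq5 staining. Gain in nuclear/cytoplasmic fluorescence intensity versus DMSO vehicle, read on laser scanning cytometer.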
# [4] = molecular target: human Thyroid Receptor Alpha (TRa), THRA (gene 7067) (UniProt P10827); assay: NVS_NR_hTRa_Antagonist: NovaScreen (NVS) Nuclear Receptor Binding Assay for human Thyroid Receptor Alpha Antagonism (TRa) (AID 2283362);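 also: activity is loss of signal relative to DMSO baseline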
# human Thyroid Receptor Alpha (TRa), THRA (gene 7067), sequence (P10827 whole entry, looked up): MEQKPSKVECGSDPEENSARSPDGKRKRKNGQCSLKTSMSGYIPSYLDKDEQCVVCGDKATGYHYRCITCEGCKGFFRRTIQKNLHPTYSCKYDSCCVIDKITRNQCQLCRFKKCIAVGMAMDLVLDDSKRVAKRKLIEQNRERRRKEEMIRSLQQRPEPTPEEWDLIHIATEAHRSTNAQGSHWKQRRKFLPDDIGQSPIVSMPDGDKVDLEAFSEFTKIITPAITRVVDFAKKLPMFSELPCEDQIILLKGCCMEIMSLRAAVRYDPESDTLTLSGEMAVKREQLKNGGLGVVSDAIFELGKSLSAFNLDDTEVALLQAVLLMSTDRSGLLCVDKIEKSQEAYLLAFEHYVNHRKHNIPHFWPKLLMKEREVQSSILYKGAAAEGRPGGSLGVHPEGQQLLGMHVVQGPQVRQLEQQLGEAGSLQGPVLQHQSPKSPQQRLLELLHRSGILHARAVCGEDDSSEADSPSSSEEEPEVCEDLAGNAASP
# Summary of the method: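 AlphaLISA chemiluminescent immunoassay readout, taken 1 h post-dosing in a cell-free system with extracted protein. Activity was scored as signal loss against DMSO negative control, from duplicate single-concentration (25 uM) testing followed by concentration-response follow-up.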
# [5] = molecular target: rat Mineralocorticoid Receptor (MR), Nr3c2 (gene 25672) (UniProt P22199); assay: NVS_NR_rMR: NovaScreen (NVS) Nuclear Receptor Binding Assay for rat Mineralocorticoid Receptor (MR) (AID 2283355)
# rat Mineralocorticoid Receptor (MR), Nr3c2 (gene 25672), sequence (P22199 whole entry, looked up): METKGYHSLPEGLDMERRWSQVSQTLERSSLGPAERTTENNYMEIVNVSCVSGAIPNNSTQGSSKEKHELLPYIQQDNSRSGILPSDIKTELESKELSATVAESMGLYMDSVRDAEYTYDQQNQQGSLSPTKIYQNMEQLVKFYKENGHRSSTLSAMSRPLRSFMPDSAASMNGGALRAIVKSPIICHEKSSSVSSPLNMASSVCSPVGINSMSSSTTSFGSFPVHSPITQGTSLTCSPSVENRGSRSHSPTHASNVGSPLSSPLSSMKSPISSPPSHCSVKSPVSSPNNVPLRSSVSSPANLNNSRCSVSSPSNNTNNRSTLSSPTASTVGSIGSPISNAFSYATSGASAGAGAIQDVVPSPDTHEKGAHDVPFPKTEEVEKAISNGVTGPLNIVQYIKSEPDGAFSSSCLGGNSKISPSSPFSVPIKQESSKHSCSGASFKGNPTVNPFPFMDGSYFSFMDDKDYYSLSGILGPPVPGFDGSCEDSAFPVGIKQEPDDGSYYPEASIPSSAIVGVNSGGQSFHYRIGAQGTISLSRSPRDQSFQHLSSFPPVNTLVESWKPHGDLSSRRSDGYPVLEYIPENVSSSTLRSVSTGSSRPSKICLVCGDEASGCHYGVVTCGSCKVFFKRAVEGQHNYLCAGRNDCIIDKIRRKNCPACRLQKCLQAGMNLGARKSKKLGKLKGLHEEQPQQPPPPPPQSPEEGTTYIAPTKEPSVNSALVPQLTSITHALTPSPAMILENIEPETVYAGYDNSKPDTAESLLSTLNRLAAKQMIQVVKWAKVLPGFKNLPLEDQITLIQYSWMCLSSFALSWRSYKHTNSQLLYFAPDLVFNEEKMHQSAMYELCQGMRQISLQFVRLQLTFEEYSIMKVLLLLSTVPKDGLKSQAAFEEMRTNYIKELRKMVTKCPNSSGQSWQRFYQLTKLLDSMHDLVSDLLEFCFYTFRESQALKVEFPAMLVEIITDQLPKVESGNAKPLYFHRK
# Summary of the method: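 Primary HTS ran in duplicate at a single 25 uM concentration, with concentration-series follow-up for actives. Receptor source: adrenalectomized rat brain supernatant, cell-free. Radioligand displacement read by scintillation at 24 h, relative to DMSO baseline.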
# [6] = molecular target: human Dopamine Transporter (DAT), SLC6A3 (gene 6531) (UniProt Q01959); assay: NVS_TR_hDAT: NovaScreen (NVS) Transporter Assay for human Dopamine Transporter (DAT) (AID 2283374);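 also: activity means loss of bound radioligand signal relative to DMSO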
# human Dopamine Transporter (DAT), SLC6A3 (gene 6531), sequence (Q01959 whole entry, looked up): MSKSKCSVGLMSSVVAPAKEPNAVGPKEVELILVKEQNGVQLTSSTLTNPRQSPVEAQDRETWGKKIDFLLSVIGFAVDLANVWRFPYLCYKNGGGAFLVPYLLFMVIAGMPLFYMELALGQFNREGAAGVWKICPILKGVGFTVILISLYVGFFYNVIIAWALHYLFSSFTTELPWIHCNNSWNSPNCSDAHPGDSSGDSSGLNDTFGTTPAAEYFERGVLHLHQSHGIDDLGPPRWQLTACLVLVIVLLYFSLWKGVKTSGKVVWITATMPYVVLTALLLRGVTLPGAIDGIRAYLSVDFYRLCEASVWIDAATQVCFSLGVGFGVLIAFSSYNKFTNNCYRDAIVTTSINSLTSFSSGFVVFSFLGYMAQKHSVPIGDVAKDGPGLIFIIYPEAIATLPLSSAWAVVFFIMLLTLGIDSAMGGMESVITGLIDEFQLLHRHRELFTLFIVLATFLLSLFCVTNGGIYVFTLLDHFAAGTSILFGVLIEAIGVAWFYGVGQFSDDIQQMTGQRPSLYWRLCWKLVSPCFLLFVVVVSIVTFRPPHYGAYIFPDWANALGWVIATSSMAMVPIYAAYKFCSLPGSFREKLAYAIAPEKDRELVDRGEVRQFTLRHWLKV
# Summary of the method: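 Duplicate single-point screening at 25 uM preceded concentration-series follow-up of actives. Binding was measured by competitive displacement of a radioligand from DAT protein, filter-counted by scintillation 1 h after dosing. Decrease relative to DMSO taken as activity.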
# [7] = molecular target: rat Androgen Receptor (AR), Ar (gene 24208) (UniProt P15207); assay: NVS_NR_rAR: NovaScreen (NVS) Nuclear Receptor Binding Assay for rat Androgen Receptor (AR) (AID 2283366)
# Summary of the method: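 Actives from a duplicate single-concentration (25 uM) primary run went on to concentration series. Displacement of radioligand was counted by filtration and scintillation, 18 h post-dose, using prostate extracts from testosterone-pretreated rats, with DMSO as baseline.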
# [8] = test system: guinea pig Dopamine Transporter (DAT), gene 100714898; assay: NVS_TR_gDAT: NovaScreen (NVS) Transporter Assay for guinea pig Dopamine Transporter (DAT) (AID 2283369);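 also: active compounds lower bound radioligand signal relative to DMSO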
# Summary of the method: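 Cell-free striatal membrane prep (guinea pig), 2 h exposure, filtration + scintillation readout of radioligand binding. Single-point 25 uM duplicate; actives rerun singleton, top conc 50 uM.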
# [9] = molecular target: mouse Estrogen Receptor alpha (Era), Esr1 (gene 13982) (UniProt P19785); assay: NVS_NR_mERa: NovaScreen (NVS) Nuclear Receptor Binding Assay for mouse Estrogen Receptor alpha (Era) (AID 2283378);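 also: hit means loss of bound radioligand signal relative to DMSO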
# mouse Estrogen Receptor alpha (Era), Esr1 (gene 13982), sequence (P19785 whole entry, looked up): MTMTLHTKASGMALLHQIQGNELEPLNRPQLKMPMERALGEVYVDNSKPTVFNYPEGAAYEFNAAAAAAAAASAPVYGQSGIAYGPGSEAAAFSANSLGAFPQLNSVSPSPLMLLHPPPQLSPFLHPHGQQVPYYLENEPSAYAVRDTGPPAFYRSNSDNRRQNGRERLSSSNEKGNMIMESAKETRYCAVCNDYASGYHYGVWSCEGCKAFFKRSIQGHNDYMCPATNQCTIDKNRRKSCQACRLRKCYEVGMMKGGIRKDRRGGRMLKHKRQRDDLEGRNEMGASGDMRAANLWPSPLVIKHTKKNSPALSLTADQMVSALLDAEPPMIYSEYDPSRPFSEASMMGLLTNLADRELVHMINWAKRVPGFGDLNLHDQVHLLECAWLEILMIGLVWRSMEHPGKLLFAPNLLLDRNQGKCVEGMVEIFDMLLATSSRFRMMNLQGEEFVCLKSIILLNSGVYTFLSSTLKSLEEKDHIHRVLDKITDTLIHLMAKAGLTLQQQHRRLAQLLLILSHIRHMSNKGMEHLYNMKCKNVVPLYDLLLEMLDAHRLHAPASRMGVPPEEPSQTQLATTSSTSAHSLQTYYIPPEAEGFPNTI
# Summary of the method: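 Filter scintillation counts of bound radioligand, measured 18 h post-dose, gave the readout; decreased signal relative to DMSO controls indicated displacement from mouse Era. Primary screen ran in duplicate at 25 uM; active chemicals were retested across concentrations.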
# [10] = molecular target: PGR (gene 5241) (UniProt P06401); assay: NVS_NR_hPR: NovaScreen (NVS) Nuclear Receptor Binding Assay for human Progestron Receptor (PR) (AID 2283360);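 also: active means loss of bound radioligand signal versus DMSO baseline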
# PGR (gene 5241), sequence (P06401 whole entry, looked up): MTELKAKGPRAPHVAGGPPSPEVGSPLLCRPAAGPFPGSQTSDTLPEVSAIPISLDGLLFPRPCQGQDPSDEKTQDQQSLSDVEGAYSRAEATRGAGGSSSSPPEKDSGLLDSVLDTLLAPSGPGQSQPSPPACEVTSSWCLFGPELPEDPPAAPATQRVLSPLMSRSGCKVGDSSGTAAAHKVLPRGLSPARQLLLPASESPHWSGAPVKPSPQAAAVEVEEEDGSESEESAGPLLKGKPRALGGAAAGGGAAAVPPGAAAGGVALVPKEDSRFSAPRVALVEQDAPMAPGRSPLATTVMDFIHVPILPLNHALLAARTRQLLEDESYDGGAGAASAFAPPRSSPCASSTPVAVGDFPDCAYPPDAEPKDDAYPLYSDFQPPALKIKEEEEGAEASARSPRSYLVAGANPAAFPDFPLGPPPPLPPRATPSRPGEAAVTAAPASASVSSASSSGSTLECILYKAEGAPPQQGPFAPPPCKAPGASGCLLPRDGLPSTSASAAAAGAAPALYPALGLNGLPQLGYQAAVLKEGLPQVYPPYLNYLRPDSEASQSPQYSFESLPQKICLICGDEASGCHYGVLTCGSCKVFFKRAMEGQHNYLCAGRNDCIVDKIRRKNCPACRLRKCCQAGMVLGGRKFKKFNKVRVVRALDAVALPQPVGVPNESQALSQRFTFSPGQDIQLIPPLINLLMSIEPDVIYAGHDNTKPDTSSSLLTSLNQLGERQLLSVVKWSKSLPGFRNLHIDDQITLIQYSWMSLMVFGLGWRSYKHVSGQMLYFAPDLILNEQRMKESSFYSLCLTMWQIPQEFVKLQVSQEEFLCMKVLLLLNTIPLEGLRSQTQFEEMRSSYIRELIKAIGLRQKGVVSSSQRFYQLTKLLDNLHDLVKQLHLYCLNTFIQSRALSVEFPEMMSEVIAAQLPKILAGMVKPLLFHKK
# Summary of the method: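 Competitive displacement of a labelled radioligand from T47D-derived receptor protein is measured in a cell-free format. Initial testing uses 25 uM in duplicate, with positive and negative controls on every plate.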
# [11] = molecular target: Norway rat Vesicular Monoamine Transporter (VMAT2), neurotransmitter transporter, Slc18a2 (gene 25549) (UniProt Q01827); assay: NVS_TR_rVMAT2: NovaScreen (NVS) Transporter Assay for Norway rat Vesicular Monoamine Transporter (VMAT2), neurotransmitter transporter (AID 2283376);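 also: actives lower the bound radioligand signal below the DMSO level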
# Summary of the method: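 Using rat forebrain membranes, specific radioligand binding to VMAT2 was measured by filtration and scintillation counting after 1 hour. Chemicals screened at 25 uM in duplicate, actives retested in concentration series, DMSO baseline.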
# [12] = molecular target: human Norepinephrine Transporter (NET), SLC6A2 (gene 6530) (UniProt P23975); assay: NVS_TR_hNET: NovaScreen (NVS) Transporter Assay for human Norepinephrine Transporter (NET) (AID 2283377);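 also: cell-free membrane protein extracted from CHO cells expressing human NET; displacement of radioligand from human NET seen as loss of scintillation signal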
# Summary of the method: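 Single-concentration duplicate screen at 25 uM, then concentration-response for actives; displacement of specific radioligand from human NET in CHO membrane extracts, filter-based scintillation detection at 1 h relative to DMSO.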
# [13] = molecular target: Retinoic acid receptor alpha (Homo sapiens) (UniProt P10276); assay: NVS_NR_hRARa_Agonist: NovaScreen (NVS) Nuclear Receptor Binding Assay for human Retinoic Acid Alpha Receptor Agonism (RAR) (AID 2283361)
# Summary of the method: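 Agonist-mode TR-FRET binding format using extracted protein, measured at 2 h post-dosing. Initial duplicate single-point screen at 25 uM preceded concentration series for actives; activity was normalized to DMSO baseline.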
# [14] = molecular target: human Serotonin Transporter (SERT), SLC6A4 (gene 6532) (UniProt P31645); assay: NVS_TR_hSERT: NovaScreen (NVS) Transporter Assay for human Serotonin Transporter (SERT) (AID 2283372)
# Summary of the method: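 Human platelet membrane preparation; displacement of radioligand from serotonin transporter measured after 1 h by filtration and scintillation counting. Single 25 uM duplicate screen, then concentration series for actives, with DMSO as negative baseline.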
# [15] = molecular target: Nuclear receptor subfamily 1 group I member 2 (Homo sapiens) (UniProt O75469); assay: NVS_NR_hPXR: NovaScreen (NVS) Nuclear Receptor Binding Assay for human Pregnane X Receptor (PXR) (AID 2283365);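 also: a drop in FRET signal versus DMSO baseline means the compound binds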
# Summary of the method: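 TR-FRET signal read at 2 h in a cell-free human PXR binding format. DMSO served as negative control and baseline; activity scored as signal loss. Single-concentration duplicate screen (25 uM), then concentration-response follow-up.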
# [16] = molecular target: rat Serotonin Transporter (SERT), Slc6a4 (gene 25553) (UniProt P31652); assay: NVS_TR_rSERT: NovaScreen (NVS) Transporter Assay for rat Serotonin Transporter (SERT) (AID 2283375)
# Summary of the method: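 Radioligand displacement, filter scintillation readout; rat forebrain membrane prep, 1 h post-dose. Single-conc 25 uM duplicate screen, then concentration-response on actives. Loss of signal vs DMSO baseline.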
smiles,measurement,setting,value
Cc1cnc(C2=NC(C)(C(C)C)C(=O)N2)c(C(=O)O)c1 (stereo not given),outcome,[1],inactive
same,outcome,[2],inactive
same,outcome,[3],inactive
same,outcome,[4],inactive
O=C(Nc1ccccc1-c1ccc(Cl)cc1)c1cccnc1Cl,outcome,[2],inactive
same,outcome,[3],inactive
COC(=O)c1c(C(F)F)nc(C(F)(F)F)c(C2=NCCS2)c1CC(C)C,outcome,[1],inactive
same,outcome,[2],inactive
same,outcome,[3],inactive
O=C1C2CC=CCC2C(=O)N1SC(Cl)(Cl)Cl (stereo not given),outcome,[2],inactive
CCOc1nc(C(Cl)(Cl)Cl)ns1,outcome,[5],inactive
same,outcome,[2],inactive
same,outcome,[3],inactive
COC(=O)N(C(=O)N1CO[C@@]2(C(=O)OC)Cc3cc(Cl)ccc3C2=N1)c1ccc(OC(F)(F)F)cc1,outcome,[1],inactive
same,outcome,[2],inactive
same,outcome,[3],inactive
same,outcome,[6],inactive
COP(=O)(OC)O/C(C)=C/C(=O)N(C)C,outcome,[2],inactive
same,outcome,[3],inactive
CCC(C)n1c(=O)[nH]c(C)c(Br)c1=O (stereo not given),outcome,[2],inactive
CCSC(=O)N1CCCCCC1,outcome,[2],inactive
same,outcome,[3],inactive
CCCCOCN(C(=O)CCl)c1c(CC)cccc1CC,AC50,[1],50 µM (active)
same,outcome,[2],inactive
same,outcome,[3],inactive
same,outcome,[7],inactive
COC(=O)NS(=O)(=O)c1ccc(N)cc1,outcome,[5],inactive
same,outcome,[2],inactive
same,outcome,[3],inactive
CNC(=O)N(C)c1nnc(C(C)(C)C)s1,outcome,[2],inactive
Clc1cccc(C(Cl)(Cl)Cl)n1,outcome,[1],inactive
same,outcome,[2],inactive
CN/C(=N\[N+](=O)[O-])NCc1cnc(Cl)s1,outcome,[2],inactive
CC1(C)CCC(=Cc2ccc(Cl)cc2)C1(O)Cn1cncn1 (stereo not given),AC50,[1],15.5 µM (active)
same,outcome,[2],inactive
same,outcome,[3],inactive
same,AC50,[8],1.19 µM (active)
same,AC50,[6],0.545 µM (active)
same,outcome,[9],inactive
CCOc1cc(C(C)(C)C)ccc1C1COC(c2c(F)cccc2F)=N1 (stereo not given),AC50,[1],20.4 µM (active)
same,outcome,[5],inactive
same,outcome,[2],inactive
same,outcome,[3],inactive
same,outcome,[8],inactive
same,outcome,[6],inactive
CCOP(=O)(OCC)Oc1nc(Cl)c(Cl)cc1Cl,outcome,[1],inactive
same,outcome,[2],inactive
same,outcome,[3],inactive
same,outcome,[10],inactive
same,outcome,[6],inactive
COCc1cnc(C2=NC(C)(C(C)C)C(=O)N2)c(C(=O)O)c1 (stereo not given),outcome,[1],inactive
same,outcome,[2],inactive
same,outcome,[3],inactive
O=C(O)c1c(Cl)ccc2cc(Cl)cnc12,outcome,[2],inactive
same,outcome,[3],inactive
Nc1c(Cl)c(F)nc(OCC(=O)O)c1Cl,outcome,[1],inactive
same,outcome,[2],inactive
same,outcome,[3],inactive
CC(C)Nc1nc(Cl)nc(NC(C)C)n1,outcome,[2],inactive
COc1cc(Cl)c(OC)cc1Cl,outcome,[2],inactive
same,outcome,[3],inactive
COc1ccc(-c2ccccc2)cc1NNC(=O)OC(C)C,outcome,[1],inactive
same,outcome,[5],inactive
same,outcome,[2],inactive
same,outcome,[3],inactive
Cc1ccc(N=CN(C)C=Nc2ccc(C)cc2C)c(C)c1,outcome,[2],inactive
same,outcome,[3],inactive
C=CCOC(=O)C(C)(C)OC(=O)c1cc(-n2c(=O)cc(C(F)(F)F)n(C)c2=O)ccc1Cl,outcome,[2],inactive
same,outcome,[3],inactive
CCCCC(O)(Cn1cncn1)c1ccc(Cl)cc1Cl (stereo not given),AC50,[1],75.8 µM (active)
same,outcome,[2],inactive
same,outcome,[3],inactive
same,outcome,[10],inactive
same,outcome,[4],inactive
same,outcome,[7],inactive
same,AC50,[6],2.25 µM (active)
same,AC50,[11],15 µM (active)
same,AC50,[12],13.3 µM (active)
Nc1cnn(-c2ccccc2)c(=O)c1Cl,outcome,[2],inactive
same,outcome,[3],inactive
CS(=O)(=O)c1ccc(C(=O)C2C(=O)CCCC2=O)c([N+](=O)[O-])c1,outcome,[2],inactive
same,outcome,[3],inactive
CS(=O)(=O)c1cc(C(F)(F)F)ccc1C(=O)c1cnoc1C1CC1,outcome,[2],inactive
same,outcome,[3],inactive
COCC(C)N(C(=O)CCl)c1c(C)csc1C (stereo not given),outcome,[2],inactive
COc1cc(OC)nc(NC(=O)NS(=O)(=O)c2ncccc2OCC(F)(F)F)n1,outcome,[2],inactive
same,outcome,[3],inactive
CC(C)N1C(=O)c2ccccc2NS1(=O)=O,outcome,[5],inactive
same,AC50,[13],6.37 µM (active)
same,outcome,[14],inactive
same,AC50,[12],14.2 µM (active)
COP(=S)(OC)SCn1nnc2ccccc2c1=O,outcome,[1],inactive
same,outcome,[2],inactive
same,outcome,[3],inactive
same,outcome,[7],inactive
same,outcome,[9],inactive
CC(C)N1C(=O)N(c2ccccc2)CSC1=NC(C)(C)C,outcome,[1],inactive
same,outcome,[2],inactive
same,AC50,[3],21.1 µM (active)
CCCC(=NOCC)C1=C(O)CC(CC(C)SCC)CC1=O (stereo not given),outcome,[5],inactive
same,outcome,[2],inactive
same,outcome,[3],inactive
same,outcome,[9],inactive
COCC(=O)N(c1c(C)cccc1C)C(C)C(=O)OC (stereo not given),outcome,[2],inactive
same,outcome,[3],inactive
CCNP(=S)(OC)O/C(C)=C/C(=O)OC(C)C (stereo not given),outcome,[2],inactive
same,outcome,[3],inactive
same,outcome,[15],inactive
CNC(=O)Oc1cccc2ccccc12,outcome,[10],inactive
same,outcome,[4],inactive
same,outcome,[14],inactive
same,AC50,[16],7.36 µM (active)
same,outcome,[9],inactive
O=c1n(Cl)c(=O)n(Cl)c(=O)n1Cl,outcome,[2],inactive
same,outcome,[3],inactive
Clc1nc(Cl)nc(Nc2ccccc2Cl)n1,outcome,[2],inactive
same,outcome,[3],inactive
same,AC50,[4],25 µM (active)
same,outcome,[11],inactive
CC(C)Oc1cccc(NC(=O)c2ccccc2C(F)(F)F)c1,outcome,[2],inactive
same,outcome,[10],inactive
CCN(CC)c1nc(C)cc(OP(=S)(OC)OC)n1,AC50,[2],34.9 µM (active)
same,AC50,[3],30.7 µM (active)
same,outcome,[10],inactive
same,outcome,[4],inactive
